In PubChem BioAssay (Tox21):
Unmarked numbers belong to inactive results. The source made the active and inactive calls. Calls come from the whole dose curve; as a rule, active = well fitted activation curve with a large enough effect in the repeat runs; inconclusive = weak or mixed curves; inactive = flat fitted curve, though single readings scatter.

Experiment: A CellTox Green Cytotoxicity Assay to monitor cytotoxicity in HepG2 cells - 0 hour (AID 1224882); note: nearly all actives have a fitted effect of over 35% in size
Settings: CellTox Green fluorescence; series mostly up to 76.8 µM; cytotoxicity: at the top concentration
Description: National Center for Advancing Translational Sciences [NCATS]
NIH Chemical Genomics Center [NCGC]
U.S. Environmental Protection Agency [EPA]
National Institutes of Environmental Health Sciences [NIEHS]
National Toxicology Program [NTP]
Cell-based models are critical for drug discovery. Determining the natural cytotoxic effects resulting from test compounds is an essential research activity. A CellTox Green Cytotoxicity Assay to monitor cytotoxicity in real time of continues cell culture during 40 hours of the compound treatment was used to screen Tox21 10K library compounds in HepG2 cells. CellTox Green Cytotoxicity Assay is a nonlytic, homogeneous, biofluorescent method to measure cytotoxicity in cell culture after experimental manipulation. The assay system uses a proprietary asymmetric cyanine dye that is excluded from viable cells but preferentially stains the dead cell's DNA. […] Viable cells produce no appreciable increases in fluorescence. Therefore, the fluorescence signal produced by the binding interaction with dead cell DNA is proportional to cytotoxicity.
The mixture of HepG2 cell suspension and reagents were dispensed at 600cells/6 ul/well in 1536-well tissue culture treated black solid bottom plates using a Multidrop dispenser. After the assay plates were incubated at a 37 C/5% CO2 incubator for 5 hours, 23 nL of compounds dissolved in DMSO, positive and negative controls was transferred to the assay plate by a pintool work station. The plates were incubated at 37 C for 40 hours. The fluorescence intensity were measured at 0h, 8h, 16h, 24h, 32h and 40h time points using ViewLux plate reader during compound treatment.
% is set by controls: 0 for no effect and ±100 for the full control effect; potency is the fitted concentration of half-maximal effect.

SMILES | cytotoxicity | Potency
NC(=O)COCCN1CCN(C(c2ccccc2)c2ccc(Cl)cc2)CC1 (stereo not given) | 3.05% [at 35.3 µM] | –
CN1CCN(c2cc3c(cc2F)c(=O)c(C(=O)O)cn3-c2ccc(F)cc2)CC1 | -0.426% [at 35.3 µM] | –
CCN1CCC[C@H]1CNC(=O)c1c(O)c(Cl)cc(Cl)c1OC | 1.16% [at 35.3 µM] | –
CN1CCC(=C2c3ccccc3CC(=O)c3sccc32)CC1 | -1.29% [at 35.3 µM] | –
CC[N+](C)(C)c1cccc(O)c1 | -11.8% [at 35.3 µM] | –
CCCCCCCCCCCCCCCCC | -1.86% | –
CN(C)CCCNCCCN(C)C | 1.02% | –
CC(=O)CC(C)C | 0.538% | –
CC(=O)Nc1c(I)cc(I)c(C(=O)O)c1I | -0.777% [at 35.3 µM] | –
C=CCCCCCCCCC=O | -0.0995% | –
CCCCCCCCCCCC | -4.4% | –
COCCCOCCCOC | 8.14% | –
CC(C)(c1ccc(O)cc1)c1ccc(O)cc1 | – | inactive
Cc1[nH]c(=O)c(C#N)cc1-c1ccc2nccn2c1 | -8.63% [at 35.3 µM] | –
C[N+](C)(C)CC(O)CC(=O)[O-] (stereo not given) | 5.75% [at 35.3 µM] | –
Nc1c[n+](N2CCOCC2)no1 | -2.53% [at 35.3 µM] | –
N[C@H]1CN(c2c(F)cc3c(=O)c(C(=O)O)cn(C4C[C@H]4F)c3c2Cl)CC12CC2 (stereo not given in full) | -0.115% [at 35.3 µM] | –
CN(C)CCCN1c2ccccc2CCc2ccc(Cl)cc21 | – | inactive
CC(C)OC(=O)c1ccccc1 | -7.73% | –
C[C@H](NC(CCc1ccccc1)C(=O)O)C(=O)N1CCC[C@H]1C(=O)O (stereo not given in full) | 0.39% [at 35.3 µM] | –

SMILES | cytotoxicity | Potency
N=c1nc(N2CCCCC2)cc(N)n1O | 2.21% [at 35.3 µM] | –
COc1cc(C(=O)N2CCCCCCC2)cc(OC)c1OC | 16.6% [at 35.3 µM] | –
CCCCOCCOCCOCc1cc2c(cc1CCC)OCO2 | – | inactive
CC/C=C\CC/C=C/CO | 0.991% | –
C/C=C(\C)C#N | -3.84% | –
CCO/C([O-])=N/c1c[n+](N2CCOCC2)no1 | 0.385% [at 35.3 µM] | –
Cc1cccc(C)c1NC(=O)C(C)N (stereo not given) | – | 21.3 µM (active)
CCC=O | -0.606% | –
COc1nc(N)nc2c1ncn2[C@@H]1O[C@H](CO)[C@@H](O)[C@@H]1O | -0.944% [at 35.3 µM] | –
CCc1ccc(O)c(OC)c1 | -4.85% | –
COc1ccc2c(c1)c(CC(=O)OCC(=O)O)c(C)n2C(=O)c1ccc(Cl)cc1 | -4.48% [at 35.3 µM] | –
CC(C)NCC(O)c1ccc(NS(C)(=O)=O)cc1 (stereo not given) | 0.517% | –
CCOC(=O)c1c(C)n(C)c2ccc(O)cc12 | -9.53% [at 35.3 µM] | –
COC(=O)c1cc(C(=O)OC)cc(S(=O)(=O)O)c1 | -1.7% | –
Cn1cc(S(C)=O)c(=O)c2ccc(F)cc21 (stereo not given) | 2.83% [at 35.3 µM] | –
FC(F)OC(Cl)C(F)(F)F (stereo not given) | -0.086% | –
C[C@H]1C[C@@H](O)CC(C)(C)C1 | 12.9% | –
C1OCOCO1 | -1.8% | –
CC(C)=CCCC(C)CC(=O)O (stereo not given) | 2.77% | –
O=c1cc(CO)occ1O | -6.83% [at 35.3 µM] | –
